Most compounds without a hit are left out; they make up all but 0.91% or so of the library.
RECQ1 helicase: inhibitors of human RECQ1 DNA helicase. Potency, µM (titrated, usually from 57.3 µM), for inactives: at the highest dose activity, negative = inhibition, hits mostly inhibitors. hit rate 0.54% among 240,000. RECQ1 DNA unwinding, red fluorescence kinetic read. P46063;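 also: plate controls were vehicle for no effect and no enzyme for full effect; nearly all actives have a fitted effect of over 30% in size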
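RECQ1T1 50 nM; forked duplex (20 bp + 30-nt ss tails) 200 nM, ATP 2 mM final; pH 8.0, 2 mM MgCl2, 2.5 ug/ml poly(dI-dC); 15 min compound preincubation; discontinuous kinetic read over 2 h at RT.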
TRb-SRC2 inh: inhibitors of human thyroid hormone receptor beta-SRC2 interaction. P10828. TRbeta-SRC2 peptide binding, fluorescence polarization; receptor liganded with 1 µM T3. Potency, µM (top dose mostly 106 µM), inactives show at the highest dose activity change, negative = inhibition, actives largely listed as inhibitors. hit rate 0.065% among 280,000. AID 1469;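 also: plate controls were bound peptide for no effect and peptide without receptor for full effect; nearly all actives have a fitted effect of over 50% in size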
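Human TRb LBD (0.6 uM) plus Texas Red-labeled SRC2 peptide (20 nM), 1uM T3, 5% DMSO, 5 hr at ambient temperature. Decreased polarization (555/632 nm) flags inhibition; data normalized to free and bound peptide controls.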
BLM helicase inh: Bloom syndrome helicase (human) inhibition | recombinant BLM DNA unwinding, fluorescence dequenching | P54132 | hit rate 0.2% among 350,000 | Potency, µM (doses to about 56.1 µM), for the others: at the highest dose activity change, negative = inhibition, actives largely listed as inhibitors;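 also: plate controls were vehicle for no effect and no enzyme for full effect; nearly all actives have a fitted effect of over 35% in size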
TR SRC2 fluor cs: Texas Red fluorescence interference in TRb-SRC2 counter-screen; AID 1479; TRb/SRC2 Texas Red total fluorescence interference; hit rate 0.29% among 280,000; Potency, µM (series often up to 106 µM), without a hit: at the top dose fluorescence change, negative = quenching; active = well fitted curve in either direction with a large enough effect; inconclusive = small, poorly fitted or top-dose-only effect
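Human TRβ ligand-binding domain (0.6 uM) and Texas Red SRC2 peptide (20 nM) in Tris buffer with 1 uM T3 and 5% DMSO were incubated with pinned compound for 5 hr at ambient temperature. Total fluorescence was computed as S + 2P (555/632 nm).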
APEX1 inh: inhibitors of human APE1 endonuclease; recombinant APE1, TAMRA/BHQ-2 abasic DNA cleavage fluorescence; hit rate 0.35% among 350,000; Potency, µM (doses to about 65.8 µM), inactives show at the highest dose activity change, negative = inhibition, most hits filed as inhibitors;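 also: plate controls were vehicle for no effect and reference inhibitor for full effect; nearly all actives have a fitted effect of over 55% in size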
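APE1 at 0.75 nM preincubated 15 min at room temperature with compound. Reaction then started with 50 nM double-stranded THF-abasic substrate labelled with TAMRA/BHQ-2, and 525/598 nm fluorescence read kinetically. Activity taken as third-minus-first read difference, normalized to DMSO and NSC13755 controls.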
WRN helicase inh: inhibitors of human WRN helicase. hit rate 0.46% among 360,000. AID 651768. WRN helicase unwinding, fluorescent forked duplex, kinetic. Q14191. Potency, µM (doses to about 114 µM), inactives show at the highest dose activity change, negative = inhibition, usual class: inhibitors; also: nearly all actives have a fitted effect of over 55% in size
Target sequence (Q14191 whole entry, looked up): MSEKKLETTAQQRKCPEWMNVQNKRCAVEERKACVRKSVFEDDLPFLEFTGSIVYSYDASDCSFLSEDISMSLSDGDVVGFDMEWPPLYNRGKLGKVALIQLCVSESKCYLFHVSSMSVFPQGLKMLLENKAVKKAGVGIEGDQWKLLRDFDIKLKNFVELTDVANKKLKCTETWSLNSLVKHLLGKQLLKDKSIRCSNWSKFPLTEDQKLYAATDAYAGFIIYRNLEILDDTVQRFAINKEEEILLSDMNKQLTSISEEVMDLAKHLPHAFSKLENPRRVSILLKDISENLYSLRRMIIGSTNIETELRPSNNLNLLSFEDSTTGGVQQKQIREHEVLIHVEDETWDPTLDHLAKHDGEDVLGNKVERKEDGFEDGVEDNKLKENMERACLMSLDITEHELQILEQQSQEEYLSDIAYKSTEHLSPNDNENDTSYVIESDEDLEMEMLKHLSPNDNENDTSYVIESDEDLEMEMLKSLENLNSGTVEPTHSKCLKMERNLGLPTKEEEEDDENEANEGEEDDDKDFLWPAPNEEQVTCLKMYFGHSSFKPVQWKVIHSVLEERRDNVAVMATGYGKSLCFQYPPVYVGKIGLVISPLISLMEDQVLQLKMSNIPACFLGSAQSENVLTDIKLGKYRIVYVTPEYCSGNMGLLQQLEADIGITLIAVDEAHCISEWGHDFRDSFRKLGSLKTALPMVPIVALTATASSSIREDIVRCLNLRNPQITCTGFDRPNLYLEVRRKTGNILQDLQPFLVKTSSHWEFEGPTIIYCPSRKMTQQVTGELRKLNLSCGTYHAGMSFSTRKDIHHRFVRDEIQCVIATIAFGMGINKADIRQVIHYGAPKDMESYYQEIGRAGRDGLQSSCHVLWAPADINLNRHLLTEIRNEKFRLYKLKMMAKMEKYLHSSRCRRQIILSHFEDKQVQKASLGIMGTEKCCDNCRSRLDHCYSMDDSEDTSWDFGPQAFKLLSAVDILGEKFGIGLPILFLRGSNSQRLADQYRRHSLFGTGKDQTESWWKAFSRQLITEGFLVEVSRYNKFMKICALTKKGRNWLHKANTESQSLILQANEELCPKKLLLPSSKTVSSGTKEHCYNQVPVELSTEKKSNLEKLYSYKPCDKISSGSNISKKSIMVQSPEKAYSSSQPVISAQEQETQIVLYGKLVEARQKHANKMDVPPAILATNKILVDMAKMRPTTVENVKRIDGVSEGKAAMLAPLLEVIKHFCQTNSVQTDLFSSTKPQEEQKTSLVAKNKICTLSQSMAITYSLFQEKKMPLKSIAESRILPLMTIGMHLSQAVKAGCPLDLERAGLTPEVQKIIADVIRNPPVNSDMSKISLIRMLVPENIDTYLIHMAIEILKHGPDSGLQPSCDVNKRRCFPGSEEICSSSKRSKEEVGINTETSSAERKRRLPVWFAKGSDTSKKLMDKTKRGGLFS
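WRN at 20 nM final preincubated with compound 15 min at room temperature; reaction started with 100 nM fluorophore/quencher forked duplex oligonucleotide and 2 mM ATP final. Unwinding followed kinetically by red fluorescence (ex 525, em 598 nm).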
* hit, by the source's call; i = inactive; u = inconclusive; x = no result shown; ! = not active in a repeat; [ ] = dose if it differs, or a comment. Unless noted, calls follow the shape of the dose curve; as a rule, active = well fitted curve in the direction sought with a large enough effect; inconclusive = small, poorly fitted or top-dose-only effect, or another doubt; inactive = no such curve, though single readings can be large; an effect the other way counts as inactive or inconclusive. Unless noted, % is scaled to controls: 0 for no effect and ±100 for the full control effect; potency is read from the fitted curve at half-maximal effect.

SMILES | RECQ1 helicase | TRb-SRC2 inh | BLM helicase inh | TR SRC2 fluor cs | APEX1 inh | WRN helicase inh
COC(CNC(=O)c1ccc2c3c(onc13)-c1ccccc1C2=O)OC | -22.3% | -1.0% | -18.2% | 2.8% | u | 50.1µM*
COc1ccc(C)cc1NC(=O)C(c1ccccc1)N1CCN(CC(=O)NC2CC2)CC1 (stereo unspecified) | x | x | x | x | 44.0% | 9.1%
CCC(=O)OC1C(N(C)C)CC(C)O[C@H]1O[C@H]1[C@H](C)[C@@H](O[C@H]2CC(OC)[C@@H](O)C(C)O2)[C@H](C)C(=O)O[C@@H](CC)[C@](C)(O)[C@@H](O)[C@H](C)C(=O)[C@@H](C)C[C@]1(C)O (stereo partly specified) | x | x | 3.2% | x | x | x
C[Si](Cl)(Cl)[Si](C)(Cl)Cl | x | 5.3%[201 µM] | x | 1.2%[201 µM] | x | x
C=CCN=c1scc(-c2ccco2)n1/N=C/c1ccc(O)c(O)c1O | -10.3% | 8.6% | -26.8% | -7.4% | u | 50.1µM*
CCOC(=O)C1CCCN(C(=O)c2csc(-c3ccc4c(c3)CCO4)n2)C1 (stereo unspecified) | 6.1% | 6.0% | -0.8% | -0.9% | u | -9.2%
C#CCOc1ccc(-c2no[n+]([O-])c2C#N)cc1 | x | x | x | x | -9.3% | x
COC(=O)c1ccc(C(=O)OC)c(NC(=O)CSc2n[nH]c(N)n2)c1 | x | x | x | x | -4.5% | 7.4%
CN1/C(=C/c2cc[n+](C)c3ccccc23)C=Cc2ccccc21 | u | 3.5% | u | 0.4% | -2.7% | 28.2µM*
COc1ccc(CNc2ccncc2)c(OC)c1OC | x | x | x | x | x | 1.1%[57.1 µM]
O=S(=O)(O)c1cc(O)c2cc(Nc3ccccc3)ccc2c1 | x | x | x | x | x | 11.2µM*
O=C(NC1(O)C(=O)c2ccccc2C1=O)c1ccccc1 | -16.4% | -27.7% | u | 0.6% | u | -18.6%
CCCCOC(=O)[C@@H](C)Oc1ccc(Oc2ccc(C(F)(F)F)cn2)cc1 | x | -4.2%[201 µM] | x | -4.1%[201 µM] | x | x
CN1CCc2c(sc3c2C(=O)NC(c2cccs2)N3)C1 (stereo unspecified) | -22.7% | u | -2.4% | 44.7µM*[fluorescent] | -6.7% | -7.1%
c1ccc2c(c1)CC/C2=N/Nc1nc2ccccc2[nH]1 | 35.5µM* | 12.5% | -5.5% | -3.7% | -8.7% | u
Cc1c(CCC(=O)O)c(=O)oc2c(C)c3occ(-c4ccc(Cl)cc4)c3cc12 | x | x | -18.4% | x | u | 56.2µM*
CN1CCCN(C(=O)CC2(CC(=O)O)CCCCC2)CC1 | 8.6% | -8.7% | -3.4% | -4.9% | 0.3% | -6.5%
COc1cc(OC)c(OC)cc1/C=N/Nc1ncnc2c1[nH]c1ccccc12 | -1.2% | -1.2% | 22.4µM* | -2.2% | 4.0% | -21.9%
Cc1ccccc1Nc1sc(C(=O)c2ccc(F)cc2)c(N)c1C(=O)NCCc1ccccc1 | x | 4.9% | -10.1% | -18.9% | x | x
COc1ccccc1N1C(=N)S/C(=C\c2ccc(-c3ccccc3C(=O)O)o2)C1=O | u | 8.3% | 1.6% | -19.1% | 28.2µM* | 28.2µM*
Cc1cc(NC(=O)Cn2c(=O)nc(-c3ccccc3F)c3cc(Cl)ccc32)ccc1Br | x | -26.4%[53 µM] | -2.7% | 0.0355µM*[quencher] | x | x
Nc1ncnc2c1ncn2CCOCP(=O)(O)O | x | 9.0% | -11.4% | -3.5% | x | x
Cc1sc(NC(=O)/C=C/c2ccc3c(c2)OCO3)nc1-c1ccccc1 | -13.9% | -17.5% | -9.0% | 2.1% | 20.5% | -3.5%
Cc1ccc(C(=O)N2CCc3ccccc3C2)cc1S(=O)(=O)N1CCOCC1 | x | x | -3.7% | x | 37.2% | -30.5%
O=C(CCS(=O)(=O)c1ccccc1Cl)NCCC1=CCCCC1 | x | x | -3.3% | x | -10.2% | -3.7%
SMILES | RECQ1 helicase | TRb-SRC2 inh | BLM helicase inh | TR SRC2 fluor cs | APEX1 inh | WRN helicase inh
CCn1c(C(=O)N2CCC(C(=O)NCCc3ccc(OC)cc3OC)CC2)cc2sccc21 | x | -9.7% | -1.0% | 22.4µM*[quencher] | x | x
Cc1cc(=O)n(CC(=O)NC(C)c2ccccc2)c2c1c(C)nn2-c1cccc(F)c1 (stereo unspecified) | x | -23.5% | -5.2% | 251µM*[quencher] | x | x
CCN1/C(=C/c2ccc3ccccc3[n+]2CCCS(=O)(=O)[O-])C=Cc2cc(C)ccc21 | x | x | -3.4% | x | 35.8% | -14.9%
Cc1ccc(C)c(Cn2c(SCC(=O)N(C)Cc3ccccc3)nc3ccccc32)c1 | x | -0.1% | -8.1% | -2.6% | x | x
COc1ccc(CC(C)NS(=O)(=O)c2ccc3c(c2)CCN3S(C)(=O)=O)cc1OC (stereo unspecified) | x | -4.9% | -12.3% | 7.08µM*[quencher] | -0.9% | -6.2%
CC1(C)CC(=O)C2=C(C1)c1c(ccc3ccccc13)NC2c1cc([N+](=O)[O-])cc([N+](=O)[O-])c1O (stereo unspecified) | i | -8.8% | 22.4µM* | 1.4% | -5.3% | u
Cc1cccc(OCc2ccc(-c3nc(C#N)c(N4CCN(c5ccccc5)CC4)o3)o2)c1 | x | -21.1% | -1.3% | 6310µM*[quencher] | x | x
O=C(NC(=S)Nc1cccc(O)c1)c1ccco1 | -3.1% | 5.7% | -4.4% | 3.0% | 8.3% | 5.1%
O=S(=O)([O-])CCC[n+]1c(SCCCS(=O)(=O)O)sc2ccc(Cl)cc21 | -8.2% | 3.5% | -12.2% | -1.2% | 5.6% | 35.5µM*
Cc1cc(C)cc(NC(=O)c2cn3c4c(ccc(Cl)c4c2=O)OC(C)C3)c1 (stereo unspecified) | x | -3.4% | -1.3% | 1.0% | x | x
COc1ccc(C(CC(=O)N2CCCC(C)C2)c2c(OC)cc(OC)c3c(-c4ccccc4)cc(=O)oc23)cc1 (stereo unspecified) | i | -0.9% | -29.1% | -0.6% | u | u
O=[N+]([O-])c1cccc(-c2nnc3ccc4ccccc4n23)c1 | u | 5.1% | 5.4% | u | 12.6µM* | -9.8%
CCCN(CCC)c1c([N+](=O)[O-])cc(C(F)(F)F)c(N)c1[N+](=O)[O-] | x | -1.9%[201 µM] | x | -2.0%[201 µM] | x | x
O=C1CCC(C2CCCCC2)CC1 | x | 2.3%[201 µM] | x | -0.3%[201 µM] | x | x
CC(=O)C1=C(O)C(=O)N(c2ccccn2)C1c1ccccc1[N+](=O)[O-] (stereo unspecified) | x | x | 2.5% | x | 55.7% | 70.8µM*
NCC(O)c1ccc(O)c(O)c1 (stereo unspecified) | -11.4% | 2.4% | u | 2.4% | 0.355µM* | -35.0%[57.1 µM]
Cc1cc(C)c(S(=O)(=O)/N=C2/C=C(SCC(=O)O)C(=O)c3ccccc32)cc1C | u | u | 31.6µM* | -20.3% | u | 17.8µM*
COc1cc(OC)cc(C(=O)NC(=S)NNC(=O)Cc2cccs2)c1 | -7.1% | u | -1.8% | 0.316µM*[quencher] | -4.0% | -0.1%
C=CC(=O)N1C/C(=C/c2ccc(F)cc2)C(=O)/C(=C\c2ccc(F)cc2)C1 | x | x | x | x | x | 39.8µM*
O=C(O)C1Nc2ccc(Br)cc2C2C=CCC12 (stereo unspecified) | x | x | 15.8µM* | x | u | 28.2µM*
O=C(O)c1cc(S(=O)(=O)Nc2ccc3oc(=O)sc3c2)ccc1O | i | 0.4% | 3.3% | -3.5% | u | 28.2µM*
